Screens: PubChem, several laboratories
Many of the other results were omitted from the sample, so hits are more common in it than they were.
RmlCD inh mix – RmlC and RmlD coupled enzyme inhibitors, primary screen, biochemical, 384-well, compound mixtures, retest | RmlC/RmlD coupled enzyme inhibition, 384-well mixture HTS | inhibition, % at 5.5 µM | hit rate 0.39% among 110,000 | AID 1532, 2009; in the data active means inhibition above about 30%, passing the limit was not always enough; inconclusive means no clear call, values can overlap the other calls
HIV RNase H inh-1 – HIV-1 RT RNase H inhibitors, primary screen, biochemical, fluorescence. Gag-Pol polyprotein (Human immunodeficiency virus type 1 group M subtype B (isolate …. RT-RNase H RNA/DNA duplex cleavage. inhibition, % at 10 µM. hit rate 1.9% among 65,000. AID 565, 2006; in the data active means inhibition above about 50%
HIV RNase H inh-2 – HIV-1 RT RNase H inhibitors, retest, confirmation, biochemical; shares compounds with HIV RNase H inh-1; Recombinant RT RNase H, fluorescent RNA/DNA duplex cleavage; inhibition, % at 10 µM; hit rate 39% among 1,000; in the data active means inhibition above about 48%; inconclusive means no clear call, values can overlap the other calls
Of the large screens only hits and unclear results are named; the others gave an inactive call (follow-up assays come after a bar, where shown).

CN(c1ccccc1)C(c1ccc(F)cc1)c1nnnn1C1CCCC1 (stereo not given)	none
O=C(CSCc1ccc(F)cc1)NCc1ccco1	none (no result: HIV RNase H inh-1)
CCCCCCCCCCCCN1[C@@H](CC(=O)OC)c2cc(F)ccc2S1(=O)=O	none (no result: HIV RNase H inh-1)
COc1ccc2cc3cc(C(=O)Nc4ccc5c(c4)OCO5)oc3nc2c1	HIV RNase H inh-1 62.5 | HIV RNase H inh-2 inactive
COCCNc1cc(C)c(C#N)c2nc3ccccc3n12	RmlCD inh mix 36.4
COc1cc(C(c2sc3nc(C)nn3c2O)N2CCc3ccccc3C2)cc(OC)c1OC (stereo not given)	none
CC(C)Oc1ccc(C2CC(=O)NC3=C2C(=O)CCC3)cc1 (stereo not given)	none
OCC[C@H]1C[C@H](O)[C@@H](O)[C@@]2(CCCO2)O1	none (no result: HIV RNase H inh-1)
CCc1ccc(C2C(C#N)=C(N)SC(N)=C2C#N)s1	none
COc1nc(-c2ccccc2)ccc1-c1noc(-c2ccccc2)n1	none
CCCCN(CCCC)S(=O)(=O)c1ccc(C(=O)Nc2nnc(COC)o2)cc1	none
COC(=O)c1oc2ccc(Br)cc2c1NC(=O)CN1CCN(C)CC1	none
O=C1NC(c2cccs2)Nc2sc3c(c21)CCCC3 (stereo not given)	HIV RNase H inh-1 93.7 | HIV RNase H inh-2 inactive
Cc1ccc(C2c3c(oc4ccccc4c3=O)C(=O)N2CCCN2CCOCC2)o1 (stereo not given)	none (no result: HIV RNase H inh-1)
Cc1ccc(C)c(-n2c(SCC(=O)NCC3CCCO3)nnc2-c2ccoc2C)c1 (stereo not given)	none
COc1ccc(CCn2c(=N)c(C(=O)N3CCN(C)CC3)cc3c(=O)n4ccccc4nc32)cc1	none
Cc1nn(CCC#N)c2c1P(=S)(N1CCCC1)OC(c1ccc(F)cc1)=N2 (stereo not given)	HIV RNase H inh-1 91.4 | HIV RNase H inh-2 71.5
COc1cc(CN(C)Cc2ccccc2)cc(OC)c1O	none (no result: HIV RNase H inh-1)
N#Cc1ccc(C23CC4(C2)[C@H](CN(Cc2cccnc2)[C@@H]4c2ccccc2)C3c2ccccc2)cc1 (stereo not given in full)	none (no result: HIV RNase H inh-1)
COc1ccc(C(c2sc3nc(C)nn3c2O)N2CCc3ccccc3C2)cc1 (stereo not given)	HIV RNase H inh-1 79 | HIV RNase H inh-2 inactive
COc1ccc(N(Cc2cc(=O)[nH]c3ccccc23)C(=O)c2ccco2)cc1	none
CC(C)CC(C(=O)Nc1ccc2c(c1)OCCO2)N1C(=O)c2ccccc2C1=O (stereo not given)	none
O=C(NCCCN1CCN(c2ccccc2F)CC1)Nc1ccc(F)cc1	none
Cn1c(=O)c2c(nc(SCc3cccnc3)n2Cc2ccc(F)cc2)n(C)c1=O	none
COC(=O)c1c(C(=O)OC)c2ccncn2c1Cl	none
CCn1c(O)c(/C=N/n2cnnc2)sc1=S	HIV RNase H inh-1 61.0 | HIV RNase H inh-2 inactive
CCOc1ccc(N(CC(=O)Nc2ccc(OC)cc2)S(=O)(=O)c2c(C)noc2C)cc1	none
O=C(C1=C[C@H](c2csc3ccccc23)C[C@H](OCc2ccc(CO)cc2)O1)N1CCCCCCC1	none (no result: HIV RNase H inh-1)
COC1(OC)N=C(N)C2(C#N)C(c3cccc(Oc4ccccc4)c3)C12C#N (stereo not given)	none
O=C(Nc1nnc(CC(=O)N2CCOCC2)s1)c1cccs1	none
CCC(Sc1nc(C)cc(C)n1)C(=O)O (stereo not given)	none
COC(=O)c1ccc(Cn2nnc3c(sc4nc(N5CCOCC5)c5c(c43)CCCC5)c2=O)o1	none (no result: RmlCD inh mix)
Cc1ccc(-c2cc(C(F)(F)F)n3ncc(C(=O)NCc4ccco4)c3n2)cc1	HIV RNase H inh-1 63 | HIV RNase H inh-2 inactive
Cc1ccc(N2C(=O)C(Cl)=C(N3CCN(C)CC3)C2=O)c(C)c1	none (no result: HIV RNase H inh-1)
CCOC(=O)c1c(NC(=O)c2nn(CC)cc2Br)sc(C)c1C	HIV RNase H inh-1 93.6 | HIV RNase H inh-2 inactive
COc1ccccc1-c1nnc(SCC(=O)Nc2ccc(S(N)(=O)=O)cc2)n1C	none (no result: HIV RNase H inh-1)
COc1ccc(CCNc2c([N+](=O)[O-])c(=O)oc3ccccc23)cc1OC	none (no result: HIV RNase H inh-1)
COc1ccc(NC(=O)CCN2C(=O)C3CC=C(Cl)CC3C2=O)cc1 (stereo not given)	none (no result: RmlCD inh mix)
CCO[C@H]1OC(C(N)=O)=C[C@@H](C2CC2)[C@@H]1CCCO	none (no result: HIV RNase H inh-1)
CC1(C)CC(=O)C2=C(C1)N(c1cccc(O)c1)C1=C(C2)C(=O)CC(C)(C)C1	RmlCD inh mix 38.6
Cn1c(=O)c2c(SCc3ccccc3)nc(-c3ccco3)nc2n(C)c1=O	HIV RNase H inh-1 51.5 | HIV RNase H inh-2 inactive
CCCCCC(=O)Nc1cccc(C2=NOC3(C2)C[C@H](C(N)=O)N(C(=O)CC)C3)c1 (stereo not given in full)	none (no result: HIV RNase H inh-1)
Cc1ccc(C2C(C#N)=C(N)SC(N)=C2C#N)o1	HIV RNase H inh-1 80.3 | HIV RNase H inh-2 inconclusive
COC(=O)c1ccc(C2CC(=O)NC3=C2C(=O)CCC3)cc1 (stereo not given)	HIV RNase H inh-1 91 | HIV RNase H inh-2 inactive
Cc1ccc(N2C(=O)C(CC(=O)Nc3cccc(F)c3)N(C3CC3)C2=O)cc1 (stereo not given)	none (no result: HIV RNase H inh-1)
O=C(NCCSc1c[nH]c2ccccc12)c1ccc2c(c1)OCO2	none (no result: HIV RNase H inh-1)
COc1cc(/C=C/C(=O)O)ccc1O	none (no result: HIV RNase H inh-1)
CCOC(=O)Cc1csc(SCn2nnc3ccccc3c2=O)n1	none
CCOC(=O)/C(=N\Nc1ccc(OC)cc1)c1csc(Nc2ccccc2)n1	none (no result: HIV RNase H inh-1)
CN1CCc2c(sc3c2C(=O)NC(c2cccc(OC(=O)c4cccs4)c2)N3)C1 (stereo not given)	none (no result: RmlCD inh mix)
Cc1ccc(-c2cc(C(=O)Nc3cc(C)ccc3C)[nH]n2)c(O)c1	none
CCOc1ccc(NC(=O)COC(=O)c2cccnc2)cc1	none
CN(C)c1ccc(C2N(c3cccc(Cl)c3)C(=O)C3CCCN32)cc1 (stereo not given)	none (no result: RmlCD inh mix)
CC(=O)c1c(C)oc2ccc(NS(=O)(=O)c3ccc(O)c(C(=O)O)c3)cc12	none
O=C(c1ccccc1F)N1CCN(S(=O)(=O)c2ccc(S(=O)(=O)N3CCCCC3)cc2)CC1	HIV RNase H inh-1 76.8 | HIV RNase H inh-2 77.5
COC(=O)C(CC(=O)c1ccc(Br)cc1)n1ccnc1 (stereo not given)	HIV RNase H inh-1 79 (no result: RmlCD inh mix) | HIV RNase H inh-2 inactive
CCOC(=O)N1CCN(c2cc3[nH]c(=S)[nH]c3cc2F)CC1	HIV RNase H inh-1 61.1
CCOc1cc(C(=O)CSc2nnc(CNc3ccc(Cl)cc3)o2)ccc1NC(=O)CC	HIV RNase H inh-1 67 | HIV RNase H inh-2 inactive
Cc1ccc(/C=C/C2=Cc3c(sc(NC(=O)CSc4n[nH]c(N)n4)c3C#N)C(C)(C)C2)o1	HIV RNase H inh-1 96 | HIV RNase H inh-2 67
CCOc1ccc2[nH]c(=O)c(CN(Cc3ccc(F)cc3)C(=O)c3ccco3)cc2c1	none
COc1ccccc1N(O)C1CC(=O)N(c2ccc(F)cc2)C1=O (stereo not given)	HIV RNase H inh-1 62.8 | HIV RNase H inh-2 inactive
COc1ccc(-c2cccc(C3CC=CC4C3C(=O)N(Cc3ccccc3)C4c3ccc(OC)c(Cl)c3)c2)cc1 (stereo not given)	none (no result: HIV RNase H inh-1)
COc1ccc(C2C=C(c3ccc(Cl)cc3)Nc3nc(NC(C)=O)nn32)cc1 (stereo not given)	HIV RNase H inh-1 56.3 (no result: RmlCD inh mix) | HIV RNase H inh-2 inactive
COC(=O)c1ccccc1NC(=O)c1ccc2c(c1)C(=O)N(Cc1ccco1)C2=O	HIV RNase H inh-1 61 (no result: RmlCD inh mix) | HIV RNase H inh-2 94
O=C1c2sc3nc4ccccc4n3c2C(=O)N1c1ccccc1Cl	HIV RNase H inh-1 85 | HIV RNase H inh-2 72
N#Cc1nc(-c2ccc(OCc3ccccc3)cc2)oc1NCc1cccnc1	none
CCOC(=O)c1ccc(NC(=O)c2nn(CC)cc2Br)cc1	none
Cc1ccccc1NS(=O)(=O)c1cc(S(C)(=O)=O)ccc1Cl	none
